# In ChEMBL document CHEMBL4513216, “Probing the Open Global Health Chemical Diversity Library for Multistage-Active Starting Points for Next-Generation Antimalarials” (ACS Infect Dis, 2020):
# Hit rate of the full screen: of about 68,000 compounds, about 2,700 (4%) showed an effect of 50% or more. Many of the other results were omitted from the sample, so strong results are more common in it than they were.
# Test system: Plasmodium berghei
# Assay: Screen against P. berghei liver stage (PbLuc), transformed with Luciferase, at 2uM
# Type: functional, HepG2
# Settings: tested at 2 uM
row,Compound,INHIBITION [%]
1,N#Cc1cccnc1N1CCN(C(=O)CCC(=O)c2cccs2)CC1,53.81
2,Cc1ccc(SCCCNC(=O)c2cn(C3CCC(N)CC3)nn2)cc1 (stereo unspecified),18.63
3,Cn1cc(CNC2CCc3ncnn3C2)c(-c2cccnc2)n1 (stereo unspecified),13.53
4,Cc1ccc(C(=O)N2C[C@H]3CCC[C@@]3(COCC3CCOCC3)C2)o1,-35.36
5,O=C(O)[C@H]1OCC(=O)N(Cc2cccc(F)c2)[C@@H]1c1ccc(Cl)cc1,-4.48
6,O=C([C@H]1C[C@@H]2CCN(c3cccc(F)c3)C[C@H]2O1)N1CCCC1,39.51
7,Cc1occc1C(=O)N1CCc2ncnc(-c3cnn(C)c3)c2CC1,23.27
8,CCNC(=O)NC[C@H]1C[C@@H]2CCN1C[C@@H]2c1cc(-c2cccs2)nn1C,60.6
9,CCc1nc(CN2CCCN(C(=O)c3cc(C)on3)CC2)cs1,-24.11
10,COc1ccnc(N2CCC(=O)N(CC3CC3)C(C(C)C)C2)n1 (stereo unspecified),-61.87
11,COc1ccccc1CC(=O)NS(=O)(=O)c1ccc(C(N)=O)cc1,1.5
12,Cc1ccc(CN2CCOC3(CCN(C(=O)C4CCOC4)CC3)C2)cc1 (stereo unspecified),69.37
13,N#Cc1ccc(CNC(=O)NC2CCN(CC(F)F)CC2)cc1,-39.58
14,N#CCCN(CCC#N)C(=O)CN(C1CC1)C1CCc2ccccc21 (stereo unspecified),12.84
15,CNc1nc(C)c(C(=O)N2CCC(C(O)Cc3ccccc3)CC2)s1 (stereo unspecified),40.88
16,CC(O)c1cccc(Nc2nc(NCCO)c3ccccc3n2)c1 (stereo unspecified),60.26
17,CNC(=O)CCNC(=O)c1ccccc1N1CCOCC1,-23.9
18,CCc1nc(C)sc1CN1CC[C@](O)(CC)[C@H](O)C1,20.36
19,Cc1nc(C2CCCN(C(=O)c3cnn(C(C)(C)C)c3)C2)no1 (stereo unspecified),56.12

row,Compound,INHIBITION [%]
1,CC(C)CNC(=O)CN1C=Nc2ccccc2S1(=O)=O,21.89
2,CN(C)c1cc(C(=O)N2CCCCC2CNS(C)(=O)=O)ccn1 (stereo unspecified),53.11
3,O=C1N(Cc2cccnc2)C[C@H]2CN(S(=O)(=O)c3ccccc3)CCN12,40.83
4,Cc1noc(CN2CCCC(Cn3nc(C)nc3C)C2)n1 (stereo unspecified),72.31
5,CN1[C@@H](C(=O)NCC2CC2)C[C@@H]2CN(Cc3ccsc3)C[C@@H]21,59.5
6,CC(Sc1nnc(C2CC2)n1CC(N)=O)c1ccc(Cl)cc1 (stereo unspecified),-87.32
7,O=c1c(S(=O)(=O)N2CCCC2)cccn1Cc1ccc(F)cc1Cl,0.78
8,O=C(NCCn1ccnc1)N1CCN(Cc2cccs2)CC1,-68.26
9,COc1ccc(OC)c(CN2CCN(Cc3cscn3)CC2)c1,1.3
10,CCCc1cnc(C)nc1NCCc1nc(C)cc(=O)[nH]1,20.14
11,C=C/C=c1\c(=C/C)oc2c(NCc3ccccc3)nc(CC)nc12,17.42
12,CCn1cc(S(=O)(=O)N2CCC(C3CCCCN(C)C3=O)CC2)c(C)n1 (stereo unspecified),-12.21
13,Cc1ncoc1C(=O)N1CCOC(CC2CCCCC2)C1 (stereo unspecified),-78.64
14,Fc1cccnc1O[C@H]1CN(Cc2ccoc2)[C@@H]2CCCO[C@H]12,-0.18
15,Cc1c(O)cccc1C(=O)N1CCCC2(C1)C(=O)N(C)c1ccccc12 (stereo unspecified),-91.67
16,O=C(NCc1nnc2n1CCCCC2)N1CCc2ccccc2C1,25.61
17,COCCOc1cccc(CNCc2ccc(-n3cncn3)nc2)c1,5.47
18,CC(C)NC(=O)Nc1ccc(-c2nc3c([nH]2)CCNC3)cc1,-35.22
19,CN(Cc1ccon1)C(=O)CN1C(=O)OC(C)(C)C1=O,70.76

row,Compound,INHIBITION [%]
1,CC(NC(=O)NCCCN1CCc2ccccc2C1)c1nncn1C (stereo unspecified),10.53
2,COc1ccccc1OCCC(=O)N1CCCC1Cn1cc(C)cn1 (stereo unspecified),-14.11
3,Cc1cccc(N2CCN(C(=O)NC(C)c3nncn3C)CC2)c1 (stereo unspecified),48.64
4,Cc1cnn(CC2CCCN2Cc2cc(C)no2)c1 (stereo unspecified),-4.43
5,O=C(c1cnc(-c2ncccn2)s1)N1CCCC(n2cccn2)C1 (stereo unspecified),5.09
6,CN(Cc1ccc(Cl)c(Cl)c1)C(=O)CNC(N)=O,32.81
7,Cc1cc(NS(=O)(=O)c2cccs2)ccc1-n1cccc1C(=O)O,50.17
8,O=C1NCC(C(=O)Nc2ncc(Cc3cccc(F)c3)s2)N1 (stereo unspecified),3.06
9,O=C(Nc1cnc2n1CCCC2)c1cccc(-n2cnnc2)c1,50.91
10,CC(C)CN1CCN(S(=O)(=O)c2cn(C)cn2)[C@H]2CS(=O)(=O)C[C@H]21,15.74
11,CCc1nnc(NC(=O)c2c3c(nn2C2CCS(=O)(=O)C2)CCC3)s1 (stereo unspecified),58.53
12,COc1ncccc1CNC(=O)NC(C)Cn1cccn1 (stereo unspecified),31.7
13,CCN(C)C[C@@H]1CN(S(=O)(=O)c2ccc(OC)cc2)C[C@@H]1CO,76.82
14,CC(Cn1cncn1)NCc1nncn1C1CCCCC1 (stereo unspecified),-28.93
15,O=C(c1cnccn1)N1CC[C@H]2[C@H]1CCN2S(=O)(=O)C1CC1,-17.44
16,CN1CCN(Cc2ccccc2Oc2ccc(C(N)=O)cn2)CC1,8.73
17,CSc1ccc(CN(C)Cc2noc(C(C)(C)C)n2)cc1,21.28
18,CC(C)(CN1CCC(Cc2cccc(C(=O)O)c2)C1)N1CCOCC1 (stereo unspecified),-32.96
